Among the data in PubChem BioAssay (NCI) are growth values, retold here.

Compounds without any hit were thinned out: in the full panel of roughly 83,000, 20% have a hit.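 Cells were grown in 96-well plates and exposed to the test compound at a single concentration for 48 hours; results are reported as percent growth, with values below 10 considered active.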 Values without a mark were called inactive. Activity calls are given as the source filed them.

Common to all, as to experiment: NCI-60 one-dose screen, 48 h (100 = growth as untreated, 0 = no growth, -100 = all killed)
Common to all, as to settings: 10 µM unless noted

The subject of experiment [1] is NCI-H23 lung.
For experiment [2], the system named is NCI-H226 lung.
Experiment [3] relates to NCI-H322M lung.
Experiment [4] relates to HOP-62 NSCLC.
For experiment [5], the system named is NCI-H460 lung.
For experiment [6], the system named is HOP-92 NSCLC.
The subject of experiment [7] is NCI-H522 lung.
Experiment [8] relates to A549/ATCC NSCLC.
The subject of experiment [9] is 786-0 renal.
Experiment [10] relates to COLO 205 colon.
Experiment [11] deals with DU-145 prostate.
Experiment [12] has as its system K-562 leukemia.
In experiment [13] the test system is MALME-3M melanoma.
Experiment [14] relates to MDA-MB-231 breast.
The subject of experiment [15] is RXF 393 renal.
Experiment [16] concerns SF-268 CNS.
Experiment [17] concerns SF-295 CNS.
The test system of experiment [18] is SF-539 CNS.
Experiment [19] has as its system UACC-257 melanoma.
The subject of experiment [20] is M14 melanoma.

As for `CC(C)(C)OC(=O)c1ccc(NCc2cc(O)ccc2O)cc1`, the growth in [1] was 59.5%; in experiment [2], 9.37% (active); in experiment [3], 84.1%; in [4] it was 45.1%; in [5], 53.4%; in experiment [6], 17.5%. Moreover, the growth in experiment [7] was -78.4% (active); in experiment [8] it was 40.9%; in [9], -72.7% (active); in [10] it was 10.8%; in [11], 57%; in experiment [12], 3.17% (active). Besides, the growth was -40.2% (active) in experiment [13]; -38.2% (active) in experiment [14]; -68.3% (active) in [15]; 16.5% in experiment [16]; 78.4% in experiment [17]; -70.1% (active) in experiment [18]. Moreover, the growth in [19] is -6.29% (active); in experiment [20], 44.5%.
Regarding `Nc1nc(-c2ccccn2)cc(-c2cc(-c3ccccn3)nc(N)n2)n1`, the growth in experiment [1] was 103%; in experiment [2] it was 96.1%; in experiment [3] it was 94.3%; in experiment [4], 119%; in [5], 134%; in experiment [6] it was 103%. Also, the growth in experiment [7] was 107%; in experiment [8], 117%; in experiment [9] it was 112%; in experiment [10], 118%; in experiment [11], 119%; in [12], 114%. The growth in experiment [13] is 109%; in experiment [14], 102%; in experiment [15], 105%; in experiment [16] it was 106%; in experiment [17] it was 102%; in experiment [18], 103%. Also, the growth in [19] was 112%; in [20], 100%.
As to `N#Cc1c(N)nc2c(c(-c3ccc(Cl)cc3)nn2-c2ccccc2)c1C#N`, the growth is 93.7% [100 µM] in [1]; 97.1% [100 µM] in experiment [2]; 104% [100 µM] in experiment [3]; 96.1% [100 µM] in experiment [4]; 96.8% [100 µM] in experiment [5]; 90.8% [100 µM] in experiment [6]. The growth in experiment [7] is 102% [100 µM]; in experiment [8], 94.9% [100 µM]; in experiment [9], 72.2% [100 µM]; in experiment [10] it was 117% [100 µM]; in [11], 101% [100 µM]; in experiment [12] it was 97.6% [100 µM]. For the same compound, the growth was 105% [100 µM] in experiment [13]; 98% [100 µM] in experiment [14]; 97.1% [100 µM] in experiment [15]; 93.7% [100 µM] in experiment [16]; 97.9% [100 µM] in experiment [17]; 74.1% [100 µM] in experiment [18]. Further, the growth in experiment [19] is 91.8% [100 µM]; in [20] it was 106% [100 µM].
As for `C=CCN1C(=O)c2ccccc2C1=O`, the growth in [1] was 103%; in experiment [2], 101%; in [3] it was 102%; in experiment [4], 104%; in [5], 101%; in experiment [6] it was 80.9%. In addition, the growth is 86% in experiment [7]; 100% in [8]; 103% in [9]; 98.4% in experiment [10]; 107% in [11]; 106% in [12]. Also, the growth in [13] was 120%; in experiment [14], 106%; in experiment [15] it was 104%; in [16], 106%; in experiment [17] it was 109%; in experiment [18] it was 95.3%. In addition, the growth in experiment [19] was 102%; in [20], 99.9%.
As for `CCCCC/C(C)=N\NC(N)=S`, the growth was 89.5% in [1]; 86% in experiment [2]; 90.4% in experiment [3]; 89.8% in experiment [4]; 94.8% in [5]; 93.2% in [6]. In addition, the growth in [7] was 89.3%; in experiment [8], 78.4%; in experiment [9] it was 101%; in experiment [10] it was 92.8%; in experiment [11], 85.2%; in experiment [12], 58.7%. In addition, the growth in experiment [13] was 83.7%; in [14], 85.9%; in experiment [15], 85.7%; in [16] it was 88.2%; in experiment [17] it was 83.4%; in [18] it was 103%. For the same compound, the values for the growth in [19] and in experiment [20] were 60% and 74.5%, respectively.
Turning to `CCCC(=O)OCC(COC(=O)CCC)OC(=O)CCC`, the growth in [1] was 104%; in experiment [2], 94.5%; in [3] it was 93.9%; in experiment [4], 98.6%; in experiment [5] it was 101%; in [6], 87.3%. For the same compound, the growth in experiment [7] is 99.1%; in experiment [8], 94.9%; in experiment [9] it was 102%; in experiment [10], 111%; in experiment [11] it was 111%; in experiment [12], 97.7%. The growth in experiment [13] was 107%; in [14], 109%; in experiment [15], 110%; in experiment [16] it was 104%; in [17], 99.9%; in experiment [18], 103%. The growth was 95.5% in experiment [19] and 102% in experiment [20].
On to `O=COCCCc1ccccc1`, for which the growth in experiment [1] is 109%; in [2], 95.4%; in experiment [3], 104%; in [4], 86.4%; in [5], 107%; in experiment [6] it was 84.9%. For the same compound, the growth in experiment [7] was 80.5%; in [8] it was 83.7%; in [9], 105%; in [10], 106%; in experiment [11], 112%; in experiment [12], 104%. Moreover, the growth in experiment [13] was 106%; in experiment [14] it was 100%; in experiment [15], 108%; in [16], 103%; in experiment [17], 106%; in experiment [18], 102%. Moreover, the results for the growth in experiment [19] and in experiment [20] were 86.5% and 105%, respectively.
